# Assay outcomes from PubChem BioAssay.
# An excerpt weighted towards active compounds, which were near 15% of everything screened.
# DT40 TDP1 CPT: qHTS for Inhibitors of human tyrosyl-DNA phosphodiesterase 1 (TDP1): qHTS in cells in presence of CPT. chicken DT40 Tdp1-/-;hTDP1 cells + 20 nM CPT, ATP luminescence, 48 h. Potency, µM (series often up to 46.2 µM), without a hit: top-dose activity change, negative = growth inhibition, most hits filed as inhibitors. 420,000 compounds, 12% hits. AID 686979, 2013; also: nearly all actives have a fitted effect of over 55% in size
#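 Cell growth measured by CellTiter-Glo luminescence after a minimum 48 h, 37 C compound exposure with 20 nM CPT in Tdp1-knockout DT40 cells stably expressing hTDP1, seeded 400/well; qHTS titration format.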
# DT40 TDP1 no CPT: qHTS for Inhibitors of human tyrosyl-DNA phosphodiesterase 1 (TDP1): qHTS in cells in absence of CPT. Potency, µM (top dose mostly 46.2 µM), without a hit: top-dose activity change, negative = growth inhibition, hits mostly inhibitors. AID 686978, 2013. DT40 Tdp1-/- hTDP1 cells, no CPT, ATP luminescence, 48 h. 420,000 compounds, 15% hits; also: nearly all actives have a fitted effect of over 55% in size
#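 Readout: luminescence from CellTiter-Glo after 30 min in the dark at RT. Cells: DT40 Tdp1-/- with stable hTDP1, 400/well. Exposure: compounds alone, ≥48 hr, 37 °C.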
# RORgamma inh: qHTS for inhibitors of ROR gamma transcriptional activity; Nuclear receptor ROR-gamma (Mus musculus), P51450; Drosophila S2 Gal4-RORgamma UAS-luciferase reporter, 20 h; Potency, µM (highest dose often 53.6 µM), inactives show at the top dose activity change, negative = inhibition, actives largely listed as inhibitors; 310,000 compounds, 5.4% hits; also: nearly all actives have a fitted effect of over 60% in size
#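 Read-out: Photinus luciferase luminescence; inhibitors lower reporter signal. Insect Schneider cells with Gal4-ROR gamma fusion under metallothionein promoter, UAS reporter; 700 uM final copper sulfate induction, 20 hr, ambient temperature.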
# VP16 counter: VP16 counterscreen qHTS for inhibitors of ROR gamma transcriptional activity; Drosophila S2 Gal4-VP16 UAS-luciferase, luminescence, 20 h; Potency, µM (titrated, usually from 53.6 µM), for inactives: top-dose activity, negative = inhibition, usual class: inhibitors; 310,000 compounds, 3.5% hits;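 also: Gal4-VP16 expression switched on by copper sulfate through the metallothionein promoter; nearly all actives have a fitted effect of over 50% in size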
# ELG1 DNA repair: qHTS screen for small molecules that inhibit ELG1-dependent DNA repair in human embryonic kidney (HEK293T) cells expressing luciferase-tagged ELG1; Potency, µM (doses to about 46.1 µM), without a hit: top-dose activity change, negative = inhibition, usual class: inhibitors; HEK293T ELG1-luciferase reporter, luminescence, 16 h; DNA damage induced by 5-fluorouridine; 330,000 compounds, 2.3% hits; AID 504467, 2011; also: nearly all actives have a fitted effect of over 55% in size
#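 DMSO vehicle served as the neutral condition. Each well held 2,000 cells given 5-fluorouridine plus compound; after 16 hr at 37 °C/5% CO2, ONE-Glo was added and luciferase measured 30 min later.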
# ALOX12 inh: Primary qHTS assay for inhibitors of human arachidonate 12S-lipoxygenase (ALOX12): Round 2; Polyunsaturated fatty acid lipoxygenase ALOX12 (Homo sapiens), P18054; purified 12hLO, xylenol orange hydroperoxide absorbance; Potency, µM (doses to about 108 µM), without a hit: at the highest dose activity change, negative = inhibition, actives largely listed as inhibitors; 580,000 compounds, 1.1% hits; AID 1671190, 2021
# Target sequence (P18054 whole entry, looked up): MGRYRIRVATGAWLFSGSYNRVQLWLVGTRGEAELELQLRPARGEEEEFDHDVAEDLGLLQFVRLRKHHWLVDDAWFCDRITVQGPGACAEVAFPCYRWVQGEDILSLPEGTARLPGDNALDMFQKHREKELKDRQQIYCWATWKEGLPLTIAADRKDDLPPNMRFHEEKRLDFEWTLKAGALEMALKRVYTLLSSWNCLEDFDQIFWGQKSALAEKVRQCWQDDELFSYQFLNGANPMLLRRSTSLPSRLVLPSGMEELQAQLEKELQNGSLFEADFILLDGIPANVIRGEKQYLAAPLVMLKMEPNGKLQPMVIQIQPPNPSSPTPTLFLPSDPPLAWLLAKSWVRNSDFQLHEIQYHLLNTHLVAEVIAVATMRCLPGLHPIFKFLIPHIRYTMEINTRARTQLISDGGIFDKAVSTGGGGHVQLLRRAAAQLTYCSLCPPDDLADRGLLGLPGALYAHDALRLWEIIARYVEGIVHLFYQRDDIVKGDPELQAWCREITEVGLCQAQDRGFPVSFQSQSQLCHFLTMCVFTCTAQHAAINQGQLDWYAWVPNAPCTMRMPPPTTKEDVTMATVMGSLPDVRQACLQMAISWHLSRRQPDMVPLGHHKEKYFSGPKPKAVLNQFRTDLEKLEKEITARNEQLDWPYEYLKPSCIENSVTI
#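 Purified human 12hLO (150 nM final) in 25 mM Hepes, 0.01% Triton X-100, pH 7.0 was preincubated 15 min at room temperature with compound. Then 40 uM arachidonic acid was added, 30 min. Hydroperoxide was read by Fe-XO absorbance ratio 573/405 nm.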
# The depositor's hits bear a star; u = inconclusive; x = no result shown; [ ] = dose if it differs, or a comment. Calls follow the shape of the dose curve; as a rule, active = well fitted curve in the direction sought with a large enough effect; inconclusive = small, poorly fitted or top-dose-only effect, or another doubt; inactive = no such curve, though single readings can be large; an effect the other way counts as inactive or inconclusive. % is scaled to controls: 0 for no effect and ±100 for the full control effect; potency is read from the fitted curve at half-maximal effect.
SMILES,DT40 TDP1 CPT,DT40 TDP1 no CPT,RORgamma inh,VP16 counter,ELG1 DNA repair,ALOX12 inh
Cc1ccc(-n2nnc(C(=O)Nc3nccs3)c2C)cc1C,x,x,x,x,x,9.3%
Cc1ccc(C(=O)NC(=S)NNC(=O)c2ccccc2)cc1,u,u,u,20µM*,-9.4%,u
Cc1ccccc1NC(=O)c1sc2nc(-c3cc4ccccc4oc3=O)[nH]c(=O)c2c1C,8.2µM*,u,x,x,x,-17.6%
Cc1ccc(O)c(C(=O)c2cnc3c(c2)CN(CCC(C)C)C(=O)N3)c1,10.3µM*,11.6µM*,u,-22.7%,21.3%,u
COc1ccc(NC(=O)C(C)Oc2ccc(C)c(C)c2)c2cccnc12 (centres undefined),x,x,x,x,x,-8.6%
O=C(NCC1CC1)c1ccc(Nc2nc3ccc(Br)cc3[nH]2)cc1,u,u,7.5%,3.6%,-6.0%,u
COc1ccc(-c2cn[nH]c2-c2ccc(OCc3ccc([N+](=O)[O-])cc3)cc2O)cc1OC,u,20.6µM*,u,u,u,10.2%
CCOc1ccc(/C=N/NC(=O)c2ccc(CSc3nc4ccccc4[nH]3)cc2)cc1,23.1µM*,23.1µM*,-6.9%,-5.4%,-9.1%,6.4%
Cn1c(SCC(=O)NCc2ccco2)nnc1-c1c[nH]c2ccccc12,20.6µM*,-22.6%,3.8%,-2.3%,-8.1%,24.7%
COc1ccc(C(CC(=O)Nc2cc(OC)cc(OC)c2)n2cccc2)cc1 (centres undefined),u,u,u,-3.9%,u,2.8%
Cc1ccccc1CN1CCC(CNc2ncnc3onc(-c4ccc(Cl)cc4)c23)CC1,u,16.4µM*,x,x,x,-7.4%
c1ccc(C2[C@H]3CN(CC4CCCCC4)[C@H](c4ccccc4)C34CC2(c2cccnc2)C4)cc1 (some centres undefined),23.1µM*,18.4µM*,-27.8%,-3.8%,-3.8%,u
CCOC(=O)N1CCN(C2CCCN(Cc3cc(C)ccc3-n3cccn3)C2)CC1 (centres undefined),x,x,x,x,x,90.2%
Cn1c(=O)c2c(nc(NCc3ccco3)n2Cc2ccccc2Cl)n(C)c1=O,4.11µM*,2.06µM*,-35.0%,4.47µM*,u,-24.4%
CCOCCCNCC(=O)Nc1cc(S(=O)(=O)N2CCOCC2)ccc1N1CCOCC1,0.2%,4.5%,x,x,8.7%,-5.6%
CCCCC1=CC2=CC(=O)C(C)(OC(=O)CCc3ccccc3)C(=O)C2=CO1 (centres undefined),u,3.1%,-21.6%,-4.9%,0.9%,12.6µM*
N#CC1=C(N)OC2=C(C(=O)CCC2)C1c1cccc2ccccc12 (centres undefined),x,x,x,x,x,3.9%
CN(C)C(=S)Nc1ccc2ccccc2c1,-2.3%,u,15.8µM*,u,u,1.3%
COc1ccc(Cn2c(=O)n(Cc3ccco3)c(=O)c3oc4ccccc4c32)cc1,u,23.1µM*,x,x,x,-3.7%
CCCP(=O)(CCC)CCP(=O)(c1ccccc1)c1ccccc1,-3.8%,0.0%,12.6µM*,-1.9%,-7.5%,4.8%
CCn1nnc(-c2ccccc2NC(=O)c2cc(OC)c(OC)c(OC)c2)n1,u,14.6µM*,-44.8%,-9.5%,16.4µM*,5.0%
Cc1cccc2[nH]c3c(N4CCN(C(=O)c5ccco5)CC4)ncnc3c12,u,18.4µM*,-1.8%,-22.2%,u,x
COc1cc(C(=O)NC(C)CCc2ccccc2)cc(OC)c1OC (centres undefined),-5.8%,-5.2%,-9.7%,1.3%,-2.1%,31.0%
COc1ccc(N2CCN(C(=O)c3ccc(NS(=O)(=O)c4ccc(F)c(F)c4)cc3)CC2)cc1,u,u,u,-0.3%,3.4%,0.0%
COc1cc2c(NC3CCN(C(C)C)CC3)nc(C3CCCCC3)nc2cc1OCCCN1CCCC1,x,x,x,x,x,27.9%[57.4 µM]
SMILES,DT40 TDP1 CPT,DT40 TDP1 no CPT,RORgamma inh,VP16 counter,ELG1 DNA repair,ALOX12 inh
COc1ccc(-n2nc(C(=O)N3CCN(c4ccc(F)cc4)CC3)c3c4ccccc4n(C)c3c2=O)cc1,0.7%,3.0%,x,x,x,-22.5%
CCOc1ccccc1CN1CCc2nc(N3CCN(c4ccccc4F)CC3)ncc2C1,16.4µM*,20.6µM*,x,x,x,u
CC(=O)Nc1ccc(NC(=O)c2c(C)nn(-c3ccccc3)c2-n2cccc2)cc1,u,u,x,x,x,-26.4%
N#Cc1nc(-c2ccco2)oc1N1CCN(C(=O)NC2CC2)CC1,x,x,x,x,x,3.2%
COC(=O)c1ccc(C23CC4(C2)[C@H](CN(C)[C@@H]4c2ccccc2)C3c2ccc(C(F)(F)F)cc2)cc1 (some centres undefined),u,u,1.8%,-5.1%,-8.5%,-39.3%
O=C(Cc1cccn1-c1cccc(Cl)c1)NCc1ccc(N2CCOCC2)cc1,x,x,x,x,x,3.9%
CC(C)(C)c1cc(Cc2ccccc2)[nH]n1,-23.7%,-20.7%,17.8µM*,-1.4%,8.1%,11.9%
CC(=O)N1CCc2cc(S(=O)(=O)N3CCc4ccccc43)ccc21,13µM*,u,u,12.6µM*,0.3%,-0.8%
COc1cccc(C2Nc3ccccc3C(=O)N2c2ccc(F)cc2)c1O (centres undefined),-0.7%,-2.3%,-7.8%,19.3%,u,u
CS(=O)(=O)N1CCC[C@@]2(CCN(C(c3ccccc3)c3ccccc3)C2)C1,u,u,-4.1%,1.0%,x,-0.4%[57.4 µM]
Cc1cccc(Cc2cnc(N3C(=N)SC(c4ccccc4)C3=O)s2)c1 (centres undefined),29.1µM*,25.9µM*,u,1.26µM*,1.7%,5.3%
OC(Cc1ccccc1)c1ncc(-c2ccc(Cl)cc2)[nH]1 (centres undefined),u,16.4µM*,x,x,x,-12.2%
COc1ccc(CCNC(=O)c2ccc(CNS(=O)(=O)c3cc(C)ccc3C)cc2)cc1OC,u,u,36.1%,-6.5%,20.6µM*,13.6%
O=C(CN1C(=O)c2ccccc2C1=O)OCC(=O)N1CCc2ccccc2C1,-11.5%,0.0092µM*,-0.7%,0.1%,7.9%,-0.3%
O=C(NCCCNC(=O)c1ccccn1)c1ccc(Cl)cc1,-21.2%,0.1%,0.7%,-20.3%,11.7%,-2.5%
